Hits are enriched below; roughly 3.6% of the tested compounds scored in any of these assays.
CF NFkB block: inhibitors of PAF-induced NF-kB signaling, primary screen, cell-based, GFP fluorescence, uHTS; KKLEB NF-kB-GFP reporter, GFP fluorescence overnight; inhibition, % at 5 µM; 360,000 tested, 0.86% active; AID 588850, 2011;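 active = at least 50% inhibition at 5 µM, scaled per plate between neutral and stimulator controls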;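 also: PAF is a Pseudomonas aeruginosa culture filtrate used as stimulus; plate controls were PAF-stimulated DMSO wells for no effect and unstimulated DMSO wells for full effect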
LGR2 inh: inhibitors of bursicon-induced LGR2 CRE-luciferase signal, primary screen, cell-based, HEK293, CRE-luciferase reporter, bursicon stimulation; inhibition, % at 9.99 µM; AID 720647, 2013; Drosophila bursicon receptor LGR2 (rickets); 380,000 tested, 0.35% active; bursicon-stimulated, 4 h;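 active = drop in luminescence signal, shown as inhibition above about 50% in the replicate tests, limit read from the data, passing the limit was not always enough; inconclusive = probably only some replicates passing the limit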;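 also: agonist challenge used bursicon conditioned medium at about half maximal strength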
Mdm2 MdmX PPI: inhibitors of human Mdm2-MdmX association, primary screen, cell-based, luminescence, split luciferase, SaOS-2, uHTS. SaOS-2 split-luciferase Mdm2/MdmX complementation. inhibition, % at 8 µM. 330,000 tested, 3% active. AID 485346, 2010;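 active = inhibition of at least 50% at 8 µM in the primary screen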
Peg3 prom inh-1: Peg3 promoter-driven luciferase inhibitors, primary screen, cell-based, HeLa, luciferase luminescence; HeLa PEG-Prom luciferase reporter, overnight; inhibition, % at 20 µM; 360,000 tested, 1.7% active; AID 588405, 2011;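 active = inhibition of at least 50% at 20 µM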
HSP90 inh: HSP90 inhibitors, primary screen, cell lysate, luminescence; 290,000 tested, 0.91% active; Heat shock protein HSP 90 (rabbit reticulocyte lysate; luciferase refolding); inhibition, % at 5.6 µM; Rabbit reticulocyte lysate, luciferase refolding luminescence, 3 h;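 active = inhibition above the screen-wide mean plus 3 SD, computed separately per campaign, cut at about 16% in these data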;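 also: 0% = DMSO wells and 100% = 60 µM geldanamycin wells; inhibitors lower the luminescence because luciferase stays unfolded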
KKLEB cytotox: cytotoxicity in KKLEB CF airway cells, primary screen, cytotoxicity control for CF NF-kB inhibitor project, cell-based, uHTS, fluorescence assay plates; KKLEB CF airway cells viability, ATPlite luminescence, overnight; active compounds read low; cells stimulated with P. aeruginosa culture filtrate; activity change (cytotoxicity), % at 5 µM; 360,000 tested, 0.36% active;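 active = corrected activity change at or below -50% at 5 µM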
Mdm2-MdmX conf: Mdm2-MdmX complex disruptors, retested hits, confirmation, luminescence, single concentration. Mdm2-MdmX binding, luminescent assay. 10,000 tested, 55% active. inhibition, % at 8 µM. shares compounds with Mdm2 MdmX PPI; in the data active = inhibition above about 40%
Full FLuc ctr: full-length luciferase signal inhibition, confirmation, counter-screen for Mdm2/MdmX interaction inhibitor project, cell-based, single concentration, SaOS-2. AID 504607, 2011. 6,200 tested, 77% active. shares compounds with Mdm2 MdmX PPI. SaOS-2 full-length luciferase counterscreen, luminescence. inhibition, % at 8 µM;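 active = mean inhibition at 8 µM reaching about 37%, which flags the compound as non-specific, limit read from the data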;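 also: p53-null SaOS-2 cells with luciferase driven by a doxycycline-inducible promoter; compound on cells about two nights before reading with doxycycline added after day one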
Peg3 prom inh-2: Peg3 promoter reporter inhibitors, retest, confirmation, cell-based, HeLa, luciferase reporter, single concentration | shares compounds with Peg3 prom inh-1 | HeLa PEG-Prom luciferase reporter, luminescence, overnight | inhibition, % at 20 µM | 1,300 tested, 84% active | AID 602417, 2012;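 active = at 20 µM dose, 40% or more inhibition averaged across four replicates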
* = called active by the depositor; ? = inconclusive; . = no result given.

SMILES	CF NFkB block	LGR2 inh	Mdm2 MdmX PPI	Peg3 prom inh-1	HSP90 inh	KKLEB cytotox	Mdm2-MdmX conf	Full FLuc ctr	Peg3 prom inh-2
CC1=C(C(=O)OCc2ccc3c(c2)OCO3)C(c2ccccc2)NC(=O)N1 (stereo unspecified)	84.1*	32.6	87.0*	51.2*	2.6	-29.9	90.9*	51.5*	61.8*
Cc1ccc2sc(N(CCCN(C)C)C(=O)c3ccc(S(=O)(=O)N(C)Cc4ccccc4)cc3)nc2c1C	28.9	17.1	99.6*	65.5*	.	-33.1	49.1*	46.4*	95.8*
CCC(=O)N(C)C[C@@H]1Oc2ncc(-c3ccc(F)cc3)cc2C(=O)N([C@@H](C)CO)C[C@H]1C	.	-4.7	.	.	.	.	.	.	.
Cc1ccc(OCC(=O)Nc2nc(-c3ccccn3)cs2)c(C)c1	15.1	-5.7	42.6	-29.5	.	-24.8	.	.	.
O=C(NCC[C@@H]1CC[C@@H](NC(=O)c2ccccc2F)[C@@H](CO)O1)c1ccc2c(c1)OCO2	.	2.4	.	.	.	.	.	.	.
CCOc1cccc2sc(N(CCCN(C)C)C(=O)c3ccc(S(=O)(=O)N(C)Cc4ccccc4)cc3)nc12	26.3	-0.6	74.2*	98.2*	7.1	-26.0	38.5	60.1*	94.7*
CCC(=O)N(C)C[C@@H]1Oc2cc(C#CCC3CCCC3)ccc2S(=O)(=O)N([C@H](C)CO)C[C@@H]1C	.	13.0	.	.	.	.	.	.	.
O=C(NN1CCOCC1)c1cc(-c2cccs2)nc2ccccc12	4.9	-7.1	-11.8	5.8	2.7	-0.8	.	.	.
O=C(/C=C/c1ccc(Br)cc1)c1ccc(NC(=O)c2ccco2)cc1	-8.2	-21.8	33.9	-37.1	0.1	6.3	.	.	.
C[C@H]1CN([C@@H](C)CO)C(=O)c2cc(NC(=O)CCC(F)(F)F)ccc2O[C@@H]1CN(C)Cc1ccc(Cl)c(Cl)c1	.	24.1	.	.	.	.	.	.	.
C[C@@H]1CN([C@H](C)CO)S(=O)(=O)c2ccc(-c3cncnc3)cc2O[C@@H]1CN(C)C(=O)C1CCCCC1	.	10.6	.	.	.	.	.	.	.
Fc1c(F)c(F)c(/C=N/NC(=S)Nc2cccnc2)c(F)c1F	37.3	-9.7	51.4*	101.0*	-8.0	-16.7	33.9	74.0*	43.7*
COc1ccc(-c2nc(NC(=O)c3n[nH]c(=O)c4ccccc34)sc2C)cc1	4.1	5.9	68.9*	59.6*	-0.2	8.1	35.6	.	48.1*
COc1cc(NC(=O)c2cnc(N)s2)cc(C(=O)Nc2cccc(C(F)(F)F)c2)c1	12.4	-37.5	35.2	-49.7	.	-1.9	.	.	.
CN1c2ccc(C#Cc3cccnc3)cc2[C@@H]2[C@@H](CCN2C(=O)C2CCC2)[C@H]1CO	.	5.1	.	.	.	.	.	.	.
COc1ccc2c3c(n(C)c2c1)[C@@H](CO)N(C(=O)Nc1ccc(F)cc1)CC31CCN(C(=O)c2ccccc2F)CC1	.	28.1	.	.	.	.	.	.	.
C/C(=N\Nc1ccc2nncn2n1)c1ccccn1	-12.9	-1.4	80.7*	60.4*	1.6	8.9	84.4*	47.8*	59.6*
N=c1n(CCN2CCCCC2)c2ccccc2n1CC(O)c1ccc(Cl)c(Cl)c1 (stereo unspecified)	21.9	.	99.2*	116.8*	0.6	-14.2	96.2*	55.9*	99.7*
Nc1ncn([C@@H]2O[C@H](CO)[C@@H](O)[C@H]2O)c(=O)n1	40.2	?	52.2*	72.0*	.	-13.7	50.3*	58.6*	49.6*
Cc1ccc(C)c(OCC(O)CN2CCC(CN3C(=O)c4cccc5cccc(c45)C3=O)CC2)c1 (stereo unspecified)	6.7	18.9	59.6*	99.1*	-1.0	-17.6	32.6	.	97.1*
COCC#Cc1cnc2c(c1)C(=O)N([C@@H](C)CO)C[C@H](C)[C@H](CN(C)C(=O)Nc1cc(F)ccc1F)O2	.	-5.6	.	.	.	.	.	.	.
Cc1ccccc1-c1nc(CN2CCC(C(=O)NCCCN3CCCC3)CC2)c(C)o1	7.2	4.8	44.0	18.2	-1.2	-3.0	.	.	.
COc1ccc(OCc2cccc(C(=O)O)c2)cc1	0.5	.	85.3*	96.2*	.	-5.0	81.4*	50.5*	90.5*
Cc1cccc(CC(=O)Nc2cc(C)c3c(=O)oc4ccccc4c3n2)c1	16.1	8.3	38.5	14.1	-3.3	-18.1	.	.	.
N=c1c2c(-c3ccccc3)c(-c3ccccc3)n(Cc3ccccc3)c2ncn1CCO	16.3	.	72.8*	98.5*	2.2	-9.9	65.3*	40.2*	95.8*
SMILES	CF NFkB block	LGR2 inh	Mdm2 MdmX PPI	Peg3 prom inh-1	HSP90 inh	KKLEB cytotox	Mdm2-MdmX conf	Full FLuc ctr	Peg3 prom inh-2
CC(=O)c1cccc(Nc2nc(-c3sc(C)nc3C)cs2)c1	-49.0	.	25.6	-25.2	-1.8	11.3	.	.	.
Cc1cccc(C)c1NS(=O)(=O)c1ccc(NC(=O)c2ccc(Cl)c([N+](=O)[O-])c2)cc1	-0.9	9.5	98.5*	106.2*	-2.0	-2.7	68.7*	58.7*	98.5*
CCN1CCN(C(c2ccc(C(F)(F)F)cc2)c2ccc3cccnc3c2O)CC1 (stereo unspecified)	16.3	12.6	73.9*	55.1*	8.5	-32.6	77.8*	31.2	60.4*
CCCCCCCn1c(=N)n(CC(=O)c2ccco2)c2ccccc21	-3.7	.	63.1*	87.2*	4.2	0.8	16.1	.	63.7*
C(=C\c1ccc(C2[C@@H]3CN(Cc4cccnc4)C[C@H]2N3)cc1)/c1ccccc1 (stereo partly specified)	.	-18.9	.	.	.	.	.	.	.
O=c1cnnc(N/N=C/c2ccccn2)[nH]1	11.2	29.4	82.3*	61.6*	-1.2	-1.6	88.2*	52.6*	73.3*
CCN(CC)CCN(C(=O)c1cc2c(ccc3ccccc32)oc1=O)c1nc2cc3c(cc2s1)OCCO3	-6.8	-22.3	100.3*	95.9*	5.1	-1.7	32.6	.	-10.8
Cc1[nH]n(-c2nc(-c3ccc(Cl)cc3)cs2)c(=O)c1N=Nc1ccc(O)cc1	16.8	2.1	63.4*	54.2*	5.4	-3.2	35.9	83.2*	-41.8
